DT40 TDP1 CPT: growth inhibition of DT40 Tdp1-/-;hTDP1 cells with camptothecin (screen for TDP1 inhibitors); chicken DT40 Tdp1-/-;hTDP1 cells + 20 nM CPT, ATP luminescence, 48 h; Potency, µM (top dose mostly 46.2 µM), for the others: top-dose activity change, negative = growth inhibition, hits mostly inhibitors; actives 12% (n = 420,000); note: potency is the fitted concentration of half-maximal effect; % is set by controls: 0 for no effect and ±100 for the full control effect; nearly all actives have a fitted effect of over 55% in size
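Cell growth measured by CellTiter-Glo luminescence after a minimum 48 h, 37 C compound exposure with 20 nM CPT in Tdp1-knockout DT40 cells stably expressing hTDP1, seeded 400/well; qHTS titration format.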
IL-1B inflam inh: blocks inflammasome-driven IL-1 beta release. actives 4.7% (n = 360,000). AID 743279. THP-1 LPS/ATP IL-1B secretion, AlphaLISA, 16 h; hits give low values. activity change, % at 57.5 µM; in the data active = activity change below about -50%; inconclusive = mostly about -30% to -49%; note: % is set by controls: 0 for no effect and ±100 for the full control effect
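Secreted IL-1B measured by AlphaLISA bead assay after 16 h compound exposure of THP-1 cells; compounds (final up to 57.5 uM) added 1 h before LPS (250 ng/mL) and ATP (1.25 mM) stimulation; lower signal means less secretion.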
TDP1 cell noCPT: qHTS for Inhibitors of human tyrosyl-DNA phosphodiesterase 1 (TDP1): qHTS in cells in absence of CPT | DT40 Tdp1-/- hTDP1 cells, no CPT, ATP luminescence, 48 h | Potency, µM (highest dose often 46.2 µM), inactives show at the highest dose activity change, negative = growth inhibition, hits mostly inhibitors | actives 15% (n = 420,000); note: potency is the fitted concentration of half-maximal effect; % is set by controls: 0 for no effect and ±100 for the full control effect; nearly all actives have a fitted effect of over 55% in size
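DT40 Tdp1-/-;hTDP1 cells, no CPT (DMSO vehicle only), 400 cells/well; compounds pin-transferred; ≥48 hr, 37 °C; CellTiter-Glo 30 min RT dark, luminescence read.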
DRD3 agonist: activates the human D3 dopamine receptor; D3R DiscoveRx beta-arrestin cells, luminescence, 90 min; AID 652048; actives 0.58% (n = 410,000); P35462; max activation, %; in the data active = max activation above about 30%; note: 0% is about no effect
Target sequence (P35462 whole entry, looked up): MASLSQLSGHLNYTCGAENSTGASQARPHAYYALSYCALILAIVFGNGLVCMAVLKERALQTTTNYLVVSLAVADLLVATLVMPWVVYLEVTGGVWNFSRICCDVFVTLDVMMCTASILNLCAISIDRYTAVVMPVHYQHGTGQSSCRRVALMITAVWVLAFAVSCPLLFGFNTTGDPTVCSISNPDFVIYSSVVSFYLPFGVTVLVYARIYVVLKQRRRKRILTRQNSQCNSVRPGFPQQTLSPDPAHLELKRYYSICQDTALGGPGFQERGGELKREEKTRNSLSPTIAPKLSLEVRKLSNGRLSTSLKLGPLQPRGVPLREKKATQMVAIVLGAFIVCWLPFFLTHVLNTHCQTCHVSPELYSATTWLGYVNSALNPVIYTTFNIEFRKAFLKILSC
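Agonist mode: compounds and dopamine controls were applied to plated cells for 90 min at 37 degrees C after an overnight attachment at 1500 cells/well. Luminescent read-out followed 30 - 60 minutes at room temperature with DiscoveRx detection reagent.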
ClpP mod: qHTS Assay for Activators of ClpP; actives 1.9% (n = 340,000); ATP-dependent Clp protease proteolytic subunit (Bacillus subtilis (strain 168)), P80244; purified B. subtilis ClpP, FRET peptide cleavage, 20 min; Potency, µM (doses to about 57.5 µM), inactives show at the highest dose activity change, negative = active; active = well fitted falling curve with a large enough effect; inconclusive = small, poorly fitted or top-dose-only effect; inactive = no such curve, though single readings can be large or run the other way; note: potency is the fitted concentration of half-maximal effect; the source files actives as falling curves though it sought activators and does not explain the sign; nearly all actives have a fitted effect of over 65% in size
Target sequence (P80244 whole entry, looked up): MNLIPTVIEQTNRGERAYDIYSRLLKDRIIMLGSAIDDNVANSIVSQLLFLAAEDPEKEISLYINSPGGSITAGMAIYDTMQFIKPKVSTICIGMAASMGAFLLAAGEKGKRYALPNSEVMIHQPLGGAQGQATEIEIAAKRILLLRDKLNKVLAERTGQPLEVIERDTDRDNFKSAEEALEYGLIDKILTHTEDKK
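Buffer: 100 mM Tris/HCl pH8, 100 mM KCl, 0.05% low protease BSA, 2.5% glycerol, 0.01% Tween-20. ClpP 10 microg/mL final; 20 min RT; delta FRET normalized to ADEP and DMSO controls.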
D3 antag: antagonists of human D3 dopamine receptor; max response, negative = inhibition, %; AID 652054; actives 2.5% (n = 360,000); P35462; D3R cells, DiscoveRx beta-arrestin luminescence, antagonist mode; hits give low values; in the data active = max response below about -50%; inconclusive = no clear call, values can overlap the other calls; note: % is set by controls: 0 for no effect and ±100 for the full control effect
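Cells expressing the human receptor were seeded at 1500 cells/well, incubated overnight at 37 degrees C in 5% CO2, then exposed to library compounds with dopamine controls for 90 minutes at 37 degrees C before luminescent detection.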
* hit, by the source's call; ? = inconclusive; nt = not tested or not shown. A selection: hits, their analogues and other compounds. The true share with any hit is near 21%. Unless noted, calls come from the whole dose curve; as a rule, active = well fitted inhibition curve with a large enough effect; inconclusive = small, poorly fitted or top-dose-only effect; inactive = flat fitted curve, though single readings scatter.

SMILES	DT40 TDP1 CPT	IL-1B inflam inh	TDP1 cell noCPT	DRD3 agonist	ClpP mod	D3 antag
COc1cccc(OC)c1OCCCCCCN1CCN(C)CC1	-5%	5	-9%	1	1%	4
CC(=O)NCCn1c(C)cc2ccccc21	-23%	4	?	7	-8%	-2
CC1CCCC(NC(=O)CCN2C(=O)COc3ccccc32)C1C (stereo not drawn)	-13%	-6	-10%	-2	-1%	2
COc1ccc(-c2ncncc2-c2ccc(OC)c(OC)c2)c(O)c1	-11%	-14	-17%	-11	20µM*	4
O=[N+]([O-])c1ccc(NN=Cc2cccc(O)c2)nc1	23µM*	35	?	-18	nt	-27
O=C(Nc1ccccc1-c1nnc(SCc2ccc(Cl)cc2)o1)c1ccccc1	?	32	?	6	10µM*	9
O=C(c1n[nH]c(=O)c2ccccc12)N1CCN(S(=O)(=O)c2ccccc2Cl)CC1	?	-9	?	0	-2%	-2
Cc1cccc(NC2=NC(C)(C)N=C(N)N2)c1	0.46µM*	42	0.16µM*	0	nt	14
Cc1cccc(OC(=O)c2snnc2C)c1C	27%	nt	0%	3	-2%	nt
CCCc1nc2c3ccccc3ccn2c1CC(C)(C)C	9.2µM*	0	21µM*	3	-16%	12
Cc1oc(-c2cccc(Cl)c2)nc1CN1CCC(C(=O)NCc2ccco2)CC1	-27%	-20	?	-7	-2%	-24
COC(=O)CCN(C1CCCCC1)S(=O)(=O)c1ccc(S(=O)(=O)N2CCCCC2)cc1	29µM*	-13	13µM*	3	1%	-16
CC(=O)Nc1ccc(S(=O)(=O)NC2=C(N3CCN(c4ccc(F)cc4)CC3)C(=O)c3ccccc3C2=O)cc1	10µM*	-7	16µM*	-1	-2%	3
CCN(Cc1ccccc1)C(=O)CN1C(=O)COc2ccc(S(=O)(=O)NC3CCCC3)cc21	16µM*	-1	?	-1	0%	24
CC(C)(C)C(=O)O/N=C(\N)c1ccc(Oc2cc(Cl)cc(Cl)c2)c([N+](=O)[O-])c1	?	-61*	?	7	nt	0
O=C(CCN1C(=O)/C(=C\c2cccc(Br)c2)SC1=S)NCCCN1CCOCC1	?	-20	?	-4	nt	-6
O=C(Cc1ccc([N+](=O)[O-])cc1)OCc1ccc([N+](=O)[O-])cc1	9%	-11	-15%	6	nt	-20
O=C(NCc1ccc(F)cc1)C1CC(=O)N(C2CCCCCCC2)C1 (stereo not drawn)	0%	0	0%	-2	-2%	-7
O=C(c1ccc(Cl)c(Cl)c1)N1CCC(=O)N(C(COCc2cccc(Cl)c2)Cc2ccccc2)CC1 (stereo not drawn)	?	-68*	?	2	2%	84
Cc1ccc(-c2[nH]n3c(=O)c4c(nc3c2C)CCCC4)cc1	?	13	?	-2	?	7
Cc1ccc(NC(=O)C2CCN(S(C)(=O)=O)CC2)c(C)c1	-10%	14	3%	-4	1%	0
CCc1ccc(-c2cc(C(=O)N/N=C/c3ccccn3)[nH]n2)cc1	?	67	?	0	nt	6
COc1ccccc1S(=O)(=O)N(C)C[C@@H]1Oc2ncc(-c3ccc(C)cc3)cc2C(=O)N([C@H](C)CO)C[C@@H]1C	?	-13	16µM*	-5	-24%	-11
CC1CCc2sc(C(=O)NN)cc2C1 (stereo not drawn)	2%	-12	-2%	1	0%	2
Cc1cccc(N(C)C(=O)c2cc3cc4ccc(C)cc4nc3o2)c1	12µM*	19	18µM*	-2	-5%	11
SMILES	DT40 TDP1 CPT	IL-1B inflam inh	TDP1 cell noCPT	DRD3 agonist	ClpP mod	D3 antag
[O-]/[N+](=C\c1ccccc1)c1ccc(Br)cc1	?	1	16µM*	7	1%	8
Cc1cccc(-n2ncc(C(=O)N3CCN(Cc4ccccc4)CC3)c2C2CCN(C(=O)OC(C)(C)C)CC2)c1	16µM*	nt	16µM*	1	1%	nt
O=C(c1cnn2c(C(F)(F)F)cc(-c3cccs3)nc12)N1CCN(Cc2ccccc2)CC1	?	?	15µM*	-12	-5%	-20
CC1=C(C(=O)Nc2cc(C(=O)NCc3ccccc3)ccc2C)SCCO1	?	?	?	-7	-3%	0
NS(=O)(=O)c1ccc(N=C2C(=O)Nc3ccccc32)cc1	-15%	1	-18%	-4	1%	0
Cc1ccc(-n2ncc3c(NC4CCCCC4)ncnc32)cc1Cl	21µM*	nt	16µM*	6	-11%	nt
N#CC1=C(N)C(C#N)(C#N)C2(CCC3(CC2)OCCO3)C2CC3(CC=C12)OCCO3 (stereo not drawn)	-2%	-13	-13%	11	-27%	7
O=C(NC(=S)Nc1ccc(N2CCCCC2)cc1)c1cccs1	21µM*	?	?	-28	1%	?
C=CCn1c(-c2ccccc2)nc2nc3ccccc3nc21	18µM*	-7	18µM*	7	?	17
O=C(N/N=C/c1c[nH]c2ccccc12)c1cc(-c2ccccc2)n[nH]1	0%	-66*	-9%	-6	nt	10
CC1CCCC(NCC(=O)Nc2ccc(C(N)=O)cc2)C1C (stereo not drawn)	8%	-14	-3%	0	nt	6
O=S(=O)(c1ccc(-c2ccon2)s1)N1CCN(c2ccncc2)CC1	0%	1	-1%	16	nt	14
CSc1ccccc1OCc1cc(C(=O)NCCCn2nc(C)cc2C)no1	16µM*	-13	21µM*	-12	-2%	-16
O=S(=O)(c1ccccc1)c1nnn2c1nc(Nc1ccccc1)c1cc(Cl)ccc12	?	nt	?	-8	?	nt
O=S(=O)(NCCc1nnc2ccc(SCc3cccnc3)nn12)c1ccccc1	-12%	-7	-10%	2	0%	30
CCc1nc2ccc(C(=O)N(CC)CCN(C)C)cn2c1N(C=O)CCC(C)C	?	16	-7%	-15	-1%	-18
